Test results from PubChem BioAssay (NCATS).
Results filed as inconclusive are left out. Calls of active or inactive are those of the source. Unless noted, the call rests on the fitted dose curve; in most records, active means well fitted curve in the direction sought with a large enough effect; inconclusive means small, poorly fitted or top-dose-only effect, or another doubt; inactive means no such curve, though single readings can be large; an effect the other way counts as inactive or inconclusive.

Tests used:
[1] = qHTS profiling of the MIPE4 collection as inhibitors of Plasmodium falciparum (3D7) proliferation (AID 743344; call rule not given here;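 further: scaled between DMSO vehicle wells and 0.29 µM artemisinin as full inhibition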); details: P. falciparum 3D7 in erythrocytes, SYBR Green DNA fluorescence, 72 h; at 28.5 µM unless noted
Procedure, shortened: (§1)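 Parasite DNA was quantified by SYBR Green I fluorescence (ex 485, em 535 nm) after overnight lysis in saponin/Triton buffer at room temperature. Cultures at 0.3% parasitemia and 2.5% hematocrit were first exposed to compound for 72 h at 37 C; signals were normalised to artemisinin (0.29 uM) and vehicle wells.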

[2] = qHTS profiling of the MIPE4 collection as inhibitors of Plasmodium falciparum (DD2) proliferation (AID 743345; call rule not given here); details: P. falciparum Dd2 in erythrocytes, SYBR Green DNA, 72 h; at 28.5 µM unless noted
Procedure, shortened: as §1

[3] = qHTS profiling of the MIPE4 collection as inhibitors of Plasmodium falciparum (DD2) proliferation (Rep 2) (AID 743346; call rule not given here); details: P. falciparum Dd2 in erythrocytes, SYBR Green DNA, 72 h; at 28.5 µM unless noted
Procedure, shortened: as §1

[4] = qHTS profiling of the MIPE4 collection as inhibitors of Plasmodium falciparum (HB3) proliferation (AID 743347; call rule not given here;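 further: plate controls were DMSO vehicle wells for no effect and artemisinin wells for full effect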); details: P. falciparum HB3 in erythrocytes, SYBR Green DNA, 72 h; at 28.5 µM unless noted
Procedure, shortened: as §1

[5] = High-throughput drug toxicity screening in the BPDCN cell line Gen2.2 (AID 1224824; call rule not given here); details: Gen2.2 BPDCN cells; at 45.8 µM (top of the series) unless noted
Procedure, shortened: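 CellTiter-Glo luminescence after 48 h compound exposure of Gen2.2 cells; percent activity set with DMSO as 100% and bortezomib (9.2 uM final) as 0%. Cells seeded at 500 per well, RPMI + 10% FBS, 37 °C.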

[6] = High-throughput drug toxicity screening in the BPDCN cell line Cal-1 (AID 1224825; call rule not given here); details: Cal-1 BPDCN cell viability, qHTS; at 45.8 µM (top of the series) unless noted
Procedure, shortened: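 CellTiter-Glo luminescence after 48 h compound exposure; percent activity scaled with DMSO as 100% and bortezomib (9.2 uM final) as 0%. Cal-1 cells seeded at 500/well in RPMI, 10% FBS, no phenol red.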

[7] = qHTS assay for measurement of the activity of small molecule inhibitors on Zika virus induced Caspase-3 activity in human iPSC derived neural progenitor cells (hNPCs) (AID 1224857); further: % of control where 0% means no effect; nearly all actives have a fitted effect of over 65% in size
Procedure, shortened: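 After overnight (16–20 h) culture at 350 cells/well, hNPCs get compound, then ZIKV 2 FFU/cell one hour later. Six hours on, Caspase-Glo 3/7 is added and luminescence measured.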

[8] = qHTS assay for measurement of the activity of small molecule inhibitors on Zika virus induced Caspase-3 activity in human astrocytoma cells (AID 1224859);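 further: plate controls were ZIKV-infected untreated cells for no effect and uninfected cells for full effect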
Procedure, shortened: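 Inhibition of Zika-induced caspase-3/7 activity: SNB-19 cells, 1 h compound pretreatment, ZIKV 2 FFU/cell for 6 h at 37 C, Caspase-Glo luminescence read-out.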

[9] = qHTS Screen of the MIPE 4.0 Collection Against Ewings Sarcoma (RDES) (AID 1259252); further: nearly all actives have a fitted effect of over 35% in size; further: potency means the concentration at half of the fitted maximal effect
Procedure, shortened: (§2)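 Viability screen: 48 h incubation at 37C, 95% humidity, 5% CO2 with serially titrated compound, followed by CellTiter-Glo readout.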

[10] = qHTS Screen of the MIPE 4.0 Collection Against Ewings Sarcoma (TC71) (AID 1259253); further: nearly all actives have a fitted effect of over 40% in size; further: potency means the concentration at half of the fitted maximal effect
Procedure, shortened: as §2

[11] = qHTS Screen of the MIPE 4.0 Collection Against Ewings Sarcoma (EW8) (AID 1259255); further: nearly all actives have a fitted effect of over 35% in size; further: potency means the concentration at half of the fitted maximal effect;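 on viability: 100% = DMSO-treated cells and 0% = medium-only wells without cells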
Procedure, shortened: as §2

[12] = qHTS Screen of the MIPE 4.0 Collection Against Ewings Sarcoma (TC32) (AID 1259256); further: potency means the concentration at half of the fitted maximal effect; nearly all actives have a fitted effect of over 45% in size
Procedure, shortened: as §2

[13] = qHTS profiling for inhibitors of Plasmodium falciparum (DD2) proliferation (AID 743323; call rule not given here); details: lower = more inhibition; at 28.7 µM (top of the series) unless noted
Procedure, shortened: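 SYBR Green fluorescence (ex 485, em 535 nm) of lysed cultures gives parasite DNA content; wells normalized to artemisinin (0.29 uM) and DMSO controls. Infected red cells: 0.3% parasitemia, 2.5% hematocrit, 72 h, 37 C.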

[14] = qHTS profiling for inhibitors of Plasmodium falciparum (HB3) proliferation (AID 743324); details: Plasmodium falciparum HB3 blood-stage proliferation; at 28.7 µM (top of the series) unless noted;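 further: 100% = DMSO vehicle wells and 0% = artemisinin-treated control wells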
Procedure, shortened: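 SYBR Green fluorescence (485 ex/535 em) of lysed cultures, incubated overnight at room temperature in the dark, quantifies parasite DNA. Infected erythrocytes at 0.3% parasitemia and 2.5% hematocrit were exposed 72 h; values normalized to DMSO and 0.29 uM artemisinin controls.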

[15] = Identifying Small Molecule Inhibitors of Pancreatic Cancer Stem Cells (A2780, Spheroid) (AID 1259357); details: Potency: A2780 spheroid viability;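 further: compound exposure lasted 48 h before the ATP luminescence read; 100% = DMSO treated cells and 0% = wells without cells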
Procedure, shortened: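 Endpoint: ATP-based luminescence, 48 h drug exposure. Bortezomib at 9.2 uM final as full-kill control; DMSO vehicle as negative control; activity normalized between vehicle and cell-free wells.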

[16] = Identifying Small Molecule Inhibitors of Pancreatic Cancer Stem Cells (A278, Adherent) (AID 1259361);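 further: viability read after 48 h compound exposure; nearly all actives have a fitted effect of over 35% in size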
Procedure, shortened: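 Monolayer and spheroid cultures are compared. Spheroids form over 14 days in stem cell medium on hydrogel-coated low-attachment plates, then are exposed to compound for 48 h before CellTiter-Glo luminescence.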

[17] = Identifying Small Molecule Inhibitors of Pancreatic Cancer Stem Cells (Panc1, Adherent) (AID 1259362); details: Potency: viability;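 further: compound exposure lasted 48 h before the viability read; plate controls were DMSO-treated cells for no effect and cell-free media wells for full effect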
Procedure, shortened: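 Adherent (2D) versus sphere (3D) formats; spheres generated 14 d in SCM beforehand. Compound transferred by pin tool after 4 h, 48 h incubation, CellTiter-Glo endpoint.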

[18] = qHTS assay to identify small molecule inhibitors of chordoma cells - UCH-1 (AID 1259355); further: on the % scale 0 is the no-effect control and ±100 the full control effect; nearly all actives have a fitted effect of over 55% in size
Procedure, shortened: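 Screening used approved and investigational drugs in 15-point titration against 800 seeded cells per well. A fixed combination of auranofin with camptothecin, doxorubicin, rubitecan and topotecan followed compound addition, and growth was scored by CellTiter-Glo after 48hr.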

[19] = qHTS assay to identify small molecule inhibitors of chordoma cells - UCH-2 (AID 1259356); further: on the % scale 0 is the no-effect control and ±100 the full control effect

Row | SMILES | parasite growth, % of DMSO control [1] | parasite growth remaining, % of DMSO control (lower = more inhibition) [2] [%] | parasite growth, % of control (lower = inhibition) [3] | growth, % of control [4] | cell viability, % of control (lower = more cytotoxic) [5] | viability (% of control) [6] | Potency [7] | Potency [8] | Potency [9] | Potency [10] | Potency [11] | Potency [12] | activity, percent of control [13] [%] | remaining proliferation (% of control), lower = more inhibition [14] [%] | Potency [15] | IC50 (viability decrease) [16] | Potency [17] | outcome [18] | outcome [19]
1 | CC1(C)C(N(O)C(=O)Nc2ccc(Cl)cc2)N(c2ccc(Cl)cc2)C(=O)N1CC(=O)NN=CC=Cc1ccc([N+](=O)[O-])o1 (stereo not drawn) | 5.05% | 9.75 | 18.3% | 7.55% | 3.85% | 2.85% | inactive | inactive | 26.4 µM (active) | 18.7 µM (active) | 14.8 µM (active) | 18.7 µM (active) | – | – | – | – | – | – | –
2 | COc1cccc(OC)c1-c1cc(C(=O)NC2(C(=O)O)C3CC4CC(C3)CC2C4)nn1-c1ccnc2cc(Cl)ccc12 (stereo not drawn) | 31.4% | 33.7 | 29.8% | 7.09% | 119% | 128% | inactive | inactive | inactive | inactive | inactive | – | 56.1 | 47.3 | inactive | 20.9 µM (active) | inactive | – | –
3 | COc1cc(Cl)cn2c(-c3cccc(NC4CNC4)n3)cnc12 | 39.6% | 27.3 | 33.2% | 42.7% | 91.4% | 5.98% | inactive | inactive | 26.4 µM (active) | 23.5 µM (active) | inactive | – | – | – | – | – | – | – | –
4 | CC(C)C[C@@H](N)[C@H](O)C(=O)N[C@H](C(=O)N[C@H](C(=O)N[C@@H](CC(=O)O)C(=O)O)C(C)C)C(C)C | 102% | 99.5 | 127% | 107% | 128% | 104% | inactive | inactive | 20.9 µM (active) | 18.7 µM (active) | inactive | – | – | – | – | – | – | – | –
5 | NC(N)=Nc1nc(CSCCC(N)=NS(N)(=O)=O)cs1 | 74.6% | 98.2 | 84.9% | 92.7% | 171% | 50.4% | inactive | inactive | 11.8 µM (active) | 18.7 µM (active) | inactive | – | – | – | – | – | – | – | –
6 | CC(C)CN(C[C@@H](O)[C@H](Cc1ccccc1)NC(=O)O[C@H]1CO[C@H]2OCC[C@H]21)S(=O)(=O)c1ccc(N)cc1 | 42.7% | 19.4 | 101% | 8.15% | 118% | 117% | inactive | inactive | 2.09 µM (active) | 3.72 µM (active) | 1.32 µM (active) | – | – | – | – | – | – | inactive | inactive
7 | N#CC(c1ccnc(NCCc2cccnc2)n1)c1nc2ccccc2s1 (stereo not drawn) | 4.46% | 18.6 | – | 7.28% | 9.41% | 3.4% | inactive | inactive | 23.5 µM (active) | 16.6 µM (active) | 14.8 µM (active) | – | – | – | – | – | – | – | –
8 | CCN1C[C@H](C)n2c(c(O)c3c(=O)n(Cc4ccc(F)c(Cl)c4)nc(C(=O)NC)c32)C1=O | – | – | – | – | 108% | 113% | inactive | inactive | inactive | inactive | inactive | – | – | – | – | – | – | – | –
9 | CN[C@@H]1CN(c2ccc3c(=O)c(C(=O)O)cn(-c4nccs4)c3n2)C[C@@H]1OC | 9.37% [at 9.64 µM] | – | 8.12% [at 9.64 µM] | 8.57% [at 9.64 µM] | 7.46% [at 23.2 µM] | 3.44% [at 23.2 µM] | inactive | inactive | 1.29 µM (active) | 0.645 µM (active) | 0.323 µM (active) | – | – | – | – | – | – | – | –
10 | Cc1[nH]c(C=C2C(=O)Nc3ccc(S(=O)(=O)N(C)c4cccc(Cl)c4)cc32)c(C)c1C(=O)N1CCN(C)CC1 | 7.33% | 9.96 | 14.4% | 4.63% | 2.96% | 0.852% | inactive | inactive | 26.4 µM (active) | 26.4 µM (active) | 26.4 µM (active) | – | – | – | – | – | – | – | –
11 | CCCC1OC2C[C@@H]3[C@H]4CCC5=CC(=O)C=C[C@]5(C)[C@H]4C(O)C[C@]3(C)[C@]2(C(=O)CO)O1 (stereo partly drawn) | 11.7% | 20.2 | 15.8% | 5.33% | 12.2% | 11.8% | inactive | inactive | inactive | 13.2 µM (active) | 18.7 µM (active) | – | – | – | – | – | – | – | –
12 | C[C@H]1[C@H](O)O[C@@H]2O[C@@]3(C)CC[C@@H]4[C@H](C)CC[C@@H]1[C@@]24OO3 | 18.9% | 7.23 | 13.8% | 11.1% | 15.8% | 7.2% | inactive | inactive | 3.32 µM (active) | 1.48 µM (active) | 1.66 µM (active) | – | – | – | – | – | – | – | –
13 | CC(=O)OCC(=O)[C@@]1(O)CC[C@H]2[C@@H]3CCC4=CC(=O)C=C[C@]4(C)[C@@H]3[C@@H](O)C[C@@]21C | 77.8% | 102 | 81.3% | 80.7% | 165% | 58.1% | inactive | inactive | inactive | 9.35 µM (active) | inactive | – | – | – | – | – | – | – | –
14 | O=c1[nH]nc(OCCCc2ccc(Cl)cc2)c(NCc2cccnc2)c1Br | 6.4% | 6.08 | 30.4% | 10.3% | 9.32% | 8.48% | inactive | inactive | 18.7 µM (active) | 16.6 µM (active) | 13.2 µM (active) | – | – | – | – | – | – | – | –
15 | O=C(Nc1ncc(SCCN2CCCC2)s1)[C@]1(c2ccc(S(=O)(=O)C3CC3)cc2)C[C@@H]1C1CCCCC1 | 6.74% | 7.78 | 20.2% | 10.1% | 116% | 92.3% | inactive | inactive | 13.2 µM (active) | 23.5 µM (active) | 13.2 µM (active) | – | – | – | – | – | – | – | –
16 | CC(C)CN(C[C@H](O)[C@H](Cc1ccccc1)NC(=O)O[C@H]1CCOC1)S(=O)(=O)c1ccc(N)cc1 | 6.57% | 73.7 | 56.3% | 42.8% | 149% | 97.6% | inactive | inactive | 16.6 µM (active) | 18.7 µM (active) | 18.7 µM (active) | – | – | – | – | – | – | – | –
